High-throughput results from PubChem BioAssay.
Rows were chosen to be rich in hits. Some 5.3% of all compounds tested hit in one or more screens of this group.
Tau fibril FP: blocks human tau fibril formation measured by polarization; AID 1468; Potency, µM (highest dose often 57.7 µM), for inactives: at the top dose activity, negative = inhibition, actives largely listed as inhibitors; K18 P301L tau heparin fibrillization, Alexa594 FP, 6 h; 280,000 compounds, 0.39% hits; P10636; also: potency is read from the fitted curve at half-maximal effect; nearly all actives have a fitted effect of over 55% in size
Target sequence (P10636 561-689 P618L limits assumed): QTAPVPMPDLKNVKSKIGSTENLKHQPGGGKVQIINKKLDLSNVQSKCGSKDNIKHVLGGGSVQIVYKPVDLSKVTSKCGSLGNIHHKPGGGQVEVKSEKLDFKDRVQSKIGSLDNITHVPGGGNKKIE
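Recombinant K18 P301L […], labeled with Alexa 594 at 0.24 uM over 15 uM unlabeled; heparin inducer 20 uM final; 37 C, 6 hr; FP endpoint.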
Tau fluor counter: counter-screen for tau fibril formation inhibitors; 280,000 compounds, 0.93% hits; tau K18 P301L Alexa594 fluorescence, heparin fibrillization; Potency, µM (top dose mostly 57.7 µM), without a hit: at the highest dose activity change, negative = decrease; also: potency is read from the fitted curve at half-maximal effect; nearly all actives have a fitted effect of over 55% in size
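Human tau K18 P301L (15 uM unlabeled, 0.24 uM Alexa 594-labeled) in 100 mM sodium acetate pH 7 with 20 uM heparin, 6 hr at 37 C. ThT 30 uM added, 1 hr ambient; Alexa 594 FP and total fluorescence read at 555/632 nm.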
Tau fibril ThT: blocks human tau fibril formation measured by thioflavin T; recombinant tau K18 P301L, heparin-induced fibrillization, ThT fluorescence; Potency, µM (highest dose often 57.4 µM), for inactives: at the top dose activity, negative = inhibition, most hits filed as inhibitors; 270,000 compounds, 2.1% hits; AID 1460; P10636; also: potency is read from the fitted curve at half-maximal effect; nearly all actives have a fitted effect of over 55% in size
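Using a mix of unlabeled (15 uM) and Alexa 594-labeled (0.24 uM) tau K18 P301L, heparin-triggered fibrillization over 6 hr at 37 C was scored by ThT fluorescence.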
JMJD2E inh: JMJD2E (human) inhibition | JMJD2E catalytic domain, FDH-coupled NADH fluorescence (FDH is formaldehyde dehydrogenase) | Potency, µM (series often up to 57.1 µM), inactives show at the top dose activity change, negative = inhibition, usual class: inhibitors | 230,000 compounds, 1.6% hits | AID 2147; active = well fitted inhibition curve with a large enough effect, not every such curve was filed as active; inconclusive = small, poorly fitted or top-dose-only effect, or another doubt; inactive = no such curve, though single readings can be large or run the other way;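 also: potency is read from the fitted curve at half-maximal effect; 0% = wells with enzyme and -100% = buffer wells without enzyme; nearly all actives have a fitted effect of over 50% in size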
Target sequence (B2RXH2 1-337 limits assumed): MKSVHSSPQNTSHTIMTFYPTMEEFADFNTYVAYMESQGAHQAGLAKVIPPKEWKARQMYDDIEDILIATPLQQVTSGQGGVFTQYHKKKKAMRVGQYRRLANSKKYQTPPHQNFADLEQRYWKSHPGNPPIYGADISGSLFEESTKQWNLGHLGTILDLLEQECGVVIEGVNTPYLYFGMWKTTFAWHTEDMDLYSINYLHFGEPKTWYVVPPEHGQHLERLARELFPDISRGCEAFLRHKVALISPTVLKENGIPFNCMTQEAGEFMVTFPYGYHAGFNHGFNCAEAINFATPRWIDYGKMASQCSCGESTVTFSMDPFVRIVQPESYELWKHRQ
Sfp PPTase inh: inhibitors of Bacillus subtilis Sfp phosphopantetheinyl transferase; Q9F4F7; Biochemical Sfp PPTase activity, qHTS; Potency, µM, inactives show largest response in the series, negative = inhibition, hits mostly inhibitors; 310,000 compounds, 3.5% hits;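 also: the enzyme is Sfp with the accession as filed and its product quenches rhodamine fluorescence; potency is read from the fitted curve at half-maximal effect; 0% = enzyme reaction without inhibitor and -100% = no enzyme wells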
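Step 1, compound plus 15 nM Sfp-PPTase, 15 min, room temperature. Step 2, add rhodamine-CoA (5 uM) and BHQ-2-YbbR (12.5 uM). Step 3, read 525/598 nm fluorescence at 0 and 30 min.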
FBPA coupling cs: counter-screen for Giardia aldolase inhibitors: coupling enzyme system; coupling enzyme system counterscreen, AmpLite Red fluorescence; activity change, negative = inhibition, % at 58.2 µM, hits read low; 290,000 compounds, 0.67% hits; AID 2472; in the data active = activity change below about -30%
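Counterscreen of the coupled detection system alone, without aldolase: glyceraldehyde-3-phosphate coupling enzymes plus AmpLite Red readout. Compounds at 57.5 uM final, 10 min RT preincubation, 20 min RT reaction, fluorescence 525/598 nm.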
* = called active by the depositor; u = inconclusive; x = not tested or not shown; [ ] = another dose, or the depositor's remark. Unless noted, calls follow the shape of the dose curve; as a rule, active = well fitted curve in the direction sought with a large enough effect; inconclusive = small, poorly fitted or top-dose-only effect, or another doubt; inactive = no such curve, though single readings can be large; an effect the other way counts as inactive or inconclusive. Unless noted, % is scaled to controls: 0 for no effect and ±100 for the full control effect.

SMILES	Tau fibril FP	Tau fluor counter	Tau fibril ThT	JMJD2E inh	Sfp PPTase inh	FBPA coupling cs
CCCC[C@H](CC)CN1CN(C[C@@H](CC)CCCC)CC(C)(N)C1	x	x	x	0.2%[25.5 µM]	9.7%	-1.1
N#C/C(=C\c1ccc(Sc2ccccc2)o1)c1nc2ccccc2[nH]1	u	-26.6%	3.4%	0.4%	-1.0%	-7.2
O=C(c1ccccc1)C(Sc1ncn[nH]1)c1ccccc1 (centres undefined)	-9.5%	-7.5%	-9.1%	u	79.4µM*	-6.0
Oc1ccc(C23CC4CC(CC(C4)C2)C3)cc1O	x	x	x	x	79.4µM*	-8.4
CC(C)(C)OC(=O)NC(Cc1ccccc1)C(=O)NC1COC2CC(n3ccc(=O)[nH]c3=O)OC12 (centres undefined)	x	x	x	x	1.5%	-0.6
CCOC(=O)CNC(c1ccccc1)c1cc(Br)ccc1NC(=O)CCN1CCOCC1 (centres undefined)	-1.0%	-4.3%	0.3%	2.8%	15.8µM*	0.9
CC(=O)OC[C@H]1O[C@@H](O/N=C(\C)CCN2CCCc3nc(C)c(C)cc32)[C@H](OC(C)=O)[C@@H](OC(C)=O)[C@H]1OC(C)=O	2.0%[11.6 µM]	-1.5%[11.6 µM]	-2.3%[11.5 µM]	x	-4.2%	-1.8
COc1c(C=O)c(O)cc2c1C(=O)c1ccccc1C2=O	u	u	7.94µM*	x	u	x
Brc1ccc(-c2nc3ncccn3c2Nc2ccc3c(c2)OCCO3)o1	-3.1%	u	u	-0.2%	-20.5%	-2.2
Cc1cccc(Cn2nnc3c(=O)[nH]c(C4CCN(C(=O)c5ccc(F)cc5)CC4)nc32)c1	2.0%	-4.4%	-3.3%	x	x	x
COC(=O)C/C=C1\c2ccc3c(c2[C@@H](OC)[C@@H]1C)OCO3	11.1%	-6.4%	-10.7%	-1.7%	4.3%	-0.1
CCOC(=O)N1CCC(n2c(SCC(=O)N3CCC(C)CC3)nc3ccccc3c2=O)CC1	-11.7%	-1.9%	u	-2.2%	79.4µM*	5.0
CC1CCN(S(=O)(=O)c2ccc(C(=O)Nc3ccccc3-c3nc4ccccc4[nH]3)cc2)CC1	28.2µM*	u	17.8%	u	5.4%	-1.4
O=C(NNc1c2ccccc2nc2ccccc12)c1ccc(O)cc1	1.6%	u	u	-1.2%	-23.1%	-1.9
Cc1cc2c(sc3ccccc32)c(C)n1	0.0%	-10.9%	u	-12.8%	-5.5%	-0.3
CC(=O)Nc1ccc(NS(=O)(=O)c2ccc3[nH]c4c(c3c2)CCCCC4)cc1	-5.6%	15.8µM*[quencher]	u	x	x	x
CC1=C(/C=C/C(C)=C/C=C/C(C)=C\CO)C(C)(C)CCC1	-11.7%	-25.4%	u	x	-6.7%	x
COc1ccc(N2CC3=C(C2=O)C(c2ccc(Br)cc2)NC(=O)N3C)cc1 (centres undefined)	8.8%	-16.4%	-3.1%	x	x	x
S=c1[nH]nc(-c2cccnc2)o1	-2.8%	3.9%	0.4%	-9.1%	56.2µM*	2.2
Cn1c(=O)c2cc(S(=O)(=O)NC(Cc3ccccc3)C(=O)Nc3ccc(F)cc3)ccc2n(C)c1=O (centres undefined)	1.8%	-7.3%	6.8%	x	x	x
Cc1ccc(/C=N/NC(=O)c2ccccn2)o1	4.2%	-3.2%	-6.5%	-11.7%	56.2µM*	-0.4
c1ccc2c(c1)ncc1cccn12	-1.7%	5.3%	-0.1%	u	2.8%	0.3
Fc1c(F)c(C(F)(F)F)c(F)c(F)c1N/N=C\c1cccs1	4.9%	7.94µM*[quencher]	-19.9%	-0.2%	14.5%	-0.7
